Consider 5 compounds from PubChem BioAssay (NCATS).

Records with an inconclusive call do not appear. The source made the active and inactive calls. Unless noted, the call rests on the fitted dose curve; in most records, active means well fitted curve in the direction sought with a large enough effect; inconclusive means small, poorly fitted or top-dose-only effect, or another doubt; inactive means no such curve, though single readings can be large; an effect the other way counts as inactive or inconclusive. Some results are limits rather than exact numbers.

Assay [1] deals with Lysosomal acid glucosylceramidase (Homo sapiens) (UniProt P04062). Briefly: Glucocerebrosidase-p2 (AID 348; in the data active means potency below about 10 µM; further: potency means the concentration at half of the fitted maximal effect). The following applies: purified GBA, blue fluorogenic substrate, 40 min. The essentials:
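Compounds titrated from 0.6 nM upwards against 0.2 nM enzyme in pH 5.9 citric acid/KH2PO4, taurocholate, tween-20; blue fluorogenic substrate 80 uM, 40 min room temperature, stopped and read Ex 365/Em 440 for AC50.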

Assay [2] is described as follows: AP1 Signaling Pathway (AID 357; active means well fitted curve in either direction with a large enough effect, not every such curve was filed as active;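 further: ME-180 reporter cells stimulated with EGF at its EC50 level; on the % scale 0 is the no-effect control and ±100 the full control effect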). The following applies: ME-180 AP-1-bla reporter, EGF-induced, beta-lactamase ratio, 5 h; at 7.69 µM (top of the series) unless noted. The procedure, abridged:
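Read-out was the 460nm/530nm emission ratio (excitation 405nm) after CCF4 loading for 2.5 hours at room temperature. Cells carried an AP-1-driven beta-lactamase reporter, were stimulated with EC50 EGF plus compound for 5 hours, and AC50 values came from titrations.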

Assay [3] deals with Cytochrome P450 1A2 (Homo sapiens) (UniProt P05177). Nature of the assay: p450-cyp1a2 (AID 410; calls by dose curve; further: potency means the concentration at half of the fitted maximal effect;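 on activity change, negative = inhibition: -100% = full effect of reference inhibitor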). The following applies: recombinant CYP1A2, luciferin-ME demethylation, luminescence; series mostly up to 57 µM. The procedure, abridged: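 Luminescent readout of luciferin formed from Luciferin-ME by human CYP1A2; data normalized against complete inhibition by 57 uM furafylline. Enzyme 20nM, substrate 100uM at Km, 100mM KPO4 buffer, 60 min reaction at room temperature.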

Assay [4] in a line: NFAT Signaling Pathway (AID 444; active means well fitted curve in either direction with a large enough effect, not every such curve was filed as active;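 further: carbachol stimulus at about its EC50 of 1 µM final; on the % scale 0 is the no-effect control and ±100 the full control effect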). The following applies: Jurkat NFAT-bla M1, carbachol, beta-lactamase ratio, 5 h; at 7.69 µM (top of the series) unless noted. The essentials: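 Jurkat cells with NFAT-driven β-lactamase reporter and co-expressed M1 receptor, stimulated with carbachol (final 1 uM, ~EC50), compound titration, 5 h at 37 °C. CCF4 loaded 1 h at RT; 460/530 nm ratio gave %activity and AC50.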

Assay [5] can be described thus: Stat Signaling Pathway (AID 446; active means well fitted curve in either direction with a large enough effect, not every such curve was filed as active;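 further: ME-180 cervical cancer cells given 40 pM IL-6 alongside compound; SIE-controlled beta-lactamase reporter measured as 460/530 nm FRET emission ratio; on the % scale 0 is the no-effect control and ±100 the full control effect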). The settings on record: ME-180 SIE beta-lactamase reporter, IL-6 stimulated, 5 h; at 7.69 µM (top of the series) unless noted. The essentials: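 Screening format detects activators and inhibitors alike: ME-180 SIE-bla cells stimulated at 40 pM IL-6 for 5 hrs with compound, then dual-emission beta-lactamase read at 405 nm excitation.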

The target in assay [6] is Glucocorticoid receptor (Homo sapiens) (UniProt P04150). Briefly: GR-GFP Redistribution (AID 450;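 active means compounds whose dose series gives a full or clear partial fitted curve of increased nuclear translocation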; further: potency means the concentration at half of the fitted maximal effect). The following applies: U2OS GR-GFP nuclear translocation, laser cytometry, 2 h.
Assay [7] has the same target. Briefly: GR-EFC Redistribution (AID 451; calls by dose curve; further: potency means the concentration at half of the fitted maximal effect). The following applies: CHO-K1 GR-EFC translocation, beta-gal luminescence, 2 h. The essentials:
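CHO-K1 cells expressing nuclear EA and GR-ED fragments of b-gal; compounds titrated up to 46 uM final, 2 h at 37 C. GR nuclear translocation read as complemented b-gal luminescence after 1 h RT detection.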

The target in assay [8] is Mitogen-activated protein kinase 10 (Mus musculus) (UniProt Q61831). Nature of the assay: JNK3 AlphaScreen Assay (AID 530; active means well fitted curve in either direction with a large enough effect, not every such curve was filed as active;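 further: kinase came from lysate of stimulated human HepG2 cells; signal reports phosphorylation of biotinylated GST-cJun 1-79 at Ser73 with 10 µM ATP; on the % scale 0 is the no-effect control and ±100 the full control effect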). The settings on record: JNK3 lysate, c-Jun phosphorylation; series mostly up to 57.1 µM. The procedure, abridged:
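Pre-activated (IL-1β/TNFα) JNK3 in HepG2 lysates phosphorylates biotin-GST-cJun(1-79), 10 uM ATP; anti-phospho-cJun(Ser73) AlphaScreen read at room temperature, pH 7.6 Tris buffer. Compounds pre-incubated 15 min as titrations.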

The target of assay [9] is Cytochrome P450 2C9 (Homo sapiens) (UniProt P11712). Briefly: qHTS Assay for Inhibitors and Substrates of Cytochrome P450 2C9 (AID 883). Further: potency means the concentration at half of the fitted maximal effect; nearly all actives have a fitted effect of over 60% in size. The following applies: recombinant CYP2C9, luciferin-H luminescence, 60 min; series mostly up to 57.1 µM. The procedure, abridged: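 Signal: luciferase luminescence reporting luciferin produced by CYP2C9. Conditions: 10nM enzyme, Luciferin-H 100uM at KM, 25mM KPO4, 37C, 60 min NADPH-driven reaction. Reference: 57uM sulphaphenazole as 100% inhibition.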

Assay [10] deals with Cytochrome P450 3A4 (Homo sapiens) (UniProt P08684). Nature of the assay: qHTS Assay for Inhibitors and Substrates of Cytochrome P450 3A4 (AID 884). Further: potency means the concentration at half of the fitted maximal effect; nearly all actives have a fitted effect of over 50% in size. The following applies: recombinant CYP3A4, Luciferin-PPXE luminescence; series mostly up to 57.1 µM. The procedure, abridged:
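20 nM human CYP3A4 with 25 uM Luciferin-PPXE (at KM) in 200 mM KPO4, preincubated 10 min with compound; NADPH regeneration started a 60 min RT reaction. Luciferin detected by luminescence, normalized to 57 uM ketoconazole as full inhibition.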

The target is the same in assay [11]. Nature of the assay: qHTS Assay for Activators of Cytochrome P450 3A4 (AID 885). Further: nearly all actives have a fitted effect of over 65% in size. The settings on record: recombinant CYP3A4, Luciferin-PPXE luminescence, 60 min; series mostly up to 57.1 µM. The procedure, abridged:
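Steps: enzyme/substrate mix dispensed; compound added, 10 min RT; NADPH regeneration solution added, 60 min RT; luciferin detection buffer stops reaction; 20 min later luminescence measured.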

The target in assay [12] is Dual specificity protein kinase CLK4 (Homo sapiens) (UniProt Q9HAZ1). Nature of the assay: qHTS Assay for Inhibitors of CDC-like Kinase 4 (ADP-FP Assay) (AID 1795).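 Further: recombinant human CLK4 phosphorylating RS repeat peptide at 1 µM ATP; on the % scale 0 is the no-effect control and ±100 the full control effect; nearly all actives have a fitted effect of over 60% in size.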 The following applies: Transcreener ADP fluorescence polarization; series mostly up to 50 µM. The essentials: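 Clk4 6.25 nM; RS peptide 100 uM; ATP 1 uM; 25 mM Tris pH 7.5, 10 mM MgCl2; 1 h reaction. ADP detected via antibody/orange tracer FP displacement; TG003 positive control.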

In assay [13] the target is Ubiquitin carboxyl-terminal hydrolase 1 (Homo sapiens) (UniProt O94782). Briefly: Inhibitors of USP1/UAF1: Pilot qHTS (AID 504865).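 Further: rhodamine fluorescence freed from ubiquitin-rhodamine substrate followed over time; top concentration of the series differs between compounds; on the % scale 0 is the no-effect control and ±100 the full control effect; nearly all actives have a fitted effect of over 35% in size.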 The settings on record: purified USP1/UAF1, Ub-rhodamine cleavage fluorescence; series mostly up to 54.9 µM. The procedure, abridged: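 In 50mM HEPES pH 7.8 containing 0.5mM EDTA, 1mM TCEP, 0.1 mg/ml BSA and 0.01% Tween-20, 1nM USP1/UAF1 is exposed to compound for 15 min, then Ub-Rho (150nM final) is added and fluorescence is read over time.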

A short description of assay [14]: Counterscreen qHTS for small molecule stabilizers of the endoplasmic reticulum resident proteome: GLuc-NoTag assay (AID 1508627).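 Further: 0% = thapsigargin alone and -100% = DMSO vehicle control.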 The following applies: Gaussia luciferase NoTag secretion counterscreen, luminescence, thapsigargin 100 nM for final 4 h; series mostly up to 76.4 µM. The essentials:
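SH-SY5Y cells stably expressing constitutively secreted GLuc without SERCaMP tag, exposed to compound for 19 hr, then to 100 nM thapsigargin for 4 hr at 37C. Medium luciferase was read by coelenterazine luminescence without lysis.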

Assay [15] can be described thus: Confirmatory qHTS for small molecule stabilizers of the endoplasmic reticulum resident proteome: Secreted ER Calcium Modulated Protein (SERCaMP) assay (AID 1508628). Further: nearly all actives have a fitted effect of over 40% in size. Further: potency means the concentration at half of the fitted maximal effect. The following applies: SERCaMP secreted luciferase ER calcium/proteostasis reporter; series mostly up to 76.3 µM. The procedure, abridged: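 SH-SY5Y cells stably expressing GLuc-SERCaMP, treated 16 h with compound (primary 1.53, 7.67, 38.3 uM; confirmation 11 concentrations, up to 76.6 uM), then 100 nM thapsigargin for 4 h. Secreted Gaussia luciferase in medium read by coelenterazine luminescence.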

For assay [16], the target named is 3',5'-cyclic-AMP phosphodiesterase 4B (Homo sapiens) (UniProt Q07343). Nature of the assay: qHTS Assay for Inhibitors of PDE-IV (AID 607; active means well fitted activation curve with a large enough effect in the main read-out, with a control signal flat, not every such curve was filed as active; further: % of control where 0% means no effect). The following applies: HEK293 ACTOne CNG channel cells, membrane potential fluorescence; series mostly up to 22.9 µM. The procedure, abridged: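 The readout is membrane depolarisation from a cAMP-sensing CNG channel, detected with a potential dye at ex 535/em 590. Cells were HEK293-derived (endogenous PDE-IV) at 1000 cells/well, titrated up to 22.9 uM final.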

The nature of assay [17]: Cell Viability qHTS for small molecule stabilizers of the endoplasmic reticulum resident proteome (AID 1508629). The settings on record: cell viability counter-screen, 100 nM thapsigargin for final 4 h.
Assay [18] deals with Dual specificity protein kinase CLK4 (Homo sapiens) (UniProt Q9HAZ1). Briefly: qHTS Assay for Inhibitors of CDC-like Kinase 4 (Kinase-Glo Assay) (AID 1770). Further: on the % scale 0 is the no-effect control and ±100 the full control effect; nearly all actives have a fitted effect of over 65% in size. The following applies: recombinant Clk4, Kinase-Glo ATP depletion luminescence; series mostly up to 66.7 µM. The essentials:
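Substrate mix (RS peptide 100 uM, ATP 1 uM) dispensed, compound pinned in, then Clk4 added to 25 nM final. Incubated 4.5 h at RT; Kinase-Glo reagent added, luminescence read after 5 min.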

Assay [19] is described as follows: qHTS Assay for Lipid Storage Modulators (AID 1519; calls by dose curve). The following applies: Drosophila S3 cells, BODIPY lipid droplet/cell ratio, laser cytometry, cells loaded with oleic acid; for activity change, negative = inhibition: at 57.5 µM (top of the series). The essentials: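 Cells seeded at 5,000 per well were treated with compounds over a concentration series and loaded with oleic acid (400 uM, as added). Lipid droplet fluorescence (488 nm excitation, 500-530 nm channel) was read by laser-scanning cytometry and normalized to 20 uM Triacsin C.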

[20] abbreviates: measured here: cell count channel max response.
Where [21] appears, read: measured here: lipid channel max response.

Chain of Cytochrome P450 3A4 (Homo sapiens) (P08684 whole entry, looked up): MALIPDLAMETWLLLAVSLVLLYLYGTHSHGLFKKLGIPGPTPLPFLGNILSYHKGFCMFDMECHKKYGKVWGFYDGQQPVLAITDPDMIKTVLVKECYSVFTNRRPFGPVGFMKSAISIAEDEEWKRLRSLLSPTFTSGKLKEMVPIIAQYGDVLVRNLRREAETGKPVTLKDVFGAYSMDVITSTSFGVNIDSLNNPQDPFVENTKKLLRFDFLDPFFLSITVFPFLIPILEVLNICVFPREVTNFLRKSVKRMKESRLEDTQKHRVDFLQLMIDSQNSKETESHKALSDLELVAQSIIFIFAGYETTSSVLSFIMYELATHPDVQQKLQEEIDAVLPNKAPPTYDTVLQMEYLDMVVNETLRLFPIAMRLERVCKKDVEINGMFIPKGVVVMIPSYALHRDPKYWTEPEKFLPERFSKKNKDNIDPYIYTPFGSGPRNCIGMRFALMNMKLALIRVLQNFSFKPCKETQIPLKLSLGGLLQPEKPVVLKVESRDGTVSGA
Chain of 3',5'-cyclic-AMP phosphodiesterase 4B (Homo sapiens) (Q07343 whole entry, looked up): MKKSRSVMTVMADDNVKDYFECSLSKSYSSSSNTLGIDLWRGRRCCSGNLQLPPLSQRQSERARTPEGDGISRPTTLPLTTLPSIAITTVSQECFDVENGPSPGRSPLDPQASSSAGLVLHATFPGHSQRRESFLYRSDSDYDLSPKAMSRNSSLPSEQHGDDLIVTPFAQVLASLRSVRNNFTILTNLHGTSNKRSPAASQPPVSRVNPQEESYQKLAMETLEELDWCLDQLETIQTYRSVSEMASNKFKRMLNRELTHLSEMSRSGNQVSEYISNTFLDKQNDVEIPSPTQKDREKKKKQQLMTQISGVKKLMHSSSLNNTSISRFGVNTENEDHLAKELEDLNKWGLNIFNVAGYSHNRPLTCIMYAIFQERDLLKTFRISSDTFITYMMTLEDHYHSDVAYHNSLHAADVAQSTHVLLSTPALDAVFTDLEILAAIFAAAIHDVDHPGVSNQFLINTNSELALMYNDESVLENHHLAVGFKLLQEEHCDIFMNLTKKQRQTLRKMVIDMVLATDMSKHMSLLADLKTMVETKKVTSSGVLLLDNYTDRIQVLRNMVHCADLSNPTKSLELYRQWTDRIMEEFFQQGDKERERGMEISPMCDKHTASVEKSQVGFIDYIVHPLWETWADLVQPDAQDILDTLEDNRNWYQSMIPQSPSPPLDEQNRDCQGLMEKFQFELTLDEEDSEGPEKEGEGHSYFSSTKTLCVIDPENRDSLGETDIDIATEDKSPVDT
Chain of Lysosomal acid glucosylceramidase (Homo sapiens) (P04062 whole entry, looked up): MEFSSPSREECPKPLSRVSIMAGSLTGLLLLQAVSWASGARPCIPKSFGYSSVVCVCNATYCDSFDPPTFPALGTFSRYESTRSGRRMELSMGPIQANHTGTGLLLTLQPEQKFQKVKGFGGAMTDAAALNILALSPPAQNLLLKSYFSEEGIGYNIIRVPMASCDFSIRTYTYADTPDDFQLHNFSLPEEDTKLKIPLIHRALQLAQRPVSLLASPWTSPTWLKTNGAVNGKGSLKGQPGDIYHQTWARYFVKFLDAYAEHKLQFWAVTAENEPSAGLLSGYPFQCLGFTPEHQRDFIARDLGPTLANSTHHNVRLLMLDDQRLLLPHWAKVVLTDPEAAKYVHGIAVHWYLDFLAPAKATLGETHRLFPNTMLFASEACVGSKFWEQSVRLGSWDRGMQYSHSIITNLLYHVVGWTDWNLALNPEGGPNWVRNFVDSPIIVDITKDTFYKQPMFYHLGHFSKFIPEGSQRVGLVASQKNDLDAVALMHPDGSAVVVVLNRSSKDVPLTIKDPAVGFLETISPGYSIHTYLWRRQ
Chain of Glucocorticoid receptor (Homo sapiens) (P04150 whole entry, looked up): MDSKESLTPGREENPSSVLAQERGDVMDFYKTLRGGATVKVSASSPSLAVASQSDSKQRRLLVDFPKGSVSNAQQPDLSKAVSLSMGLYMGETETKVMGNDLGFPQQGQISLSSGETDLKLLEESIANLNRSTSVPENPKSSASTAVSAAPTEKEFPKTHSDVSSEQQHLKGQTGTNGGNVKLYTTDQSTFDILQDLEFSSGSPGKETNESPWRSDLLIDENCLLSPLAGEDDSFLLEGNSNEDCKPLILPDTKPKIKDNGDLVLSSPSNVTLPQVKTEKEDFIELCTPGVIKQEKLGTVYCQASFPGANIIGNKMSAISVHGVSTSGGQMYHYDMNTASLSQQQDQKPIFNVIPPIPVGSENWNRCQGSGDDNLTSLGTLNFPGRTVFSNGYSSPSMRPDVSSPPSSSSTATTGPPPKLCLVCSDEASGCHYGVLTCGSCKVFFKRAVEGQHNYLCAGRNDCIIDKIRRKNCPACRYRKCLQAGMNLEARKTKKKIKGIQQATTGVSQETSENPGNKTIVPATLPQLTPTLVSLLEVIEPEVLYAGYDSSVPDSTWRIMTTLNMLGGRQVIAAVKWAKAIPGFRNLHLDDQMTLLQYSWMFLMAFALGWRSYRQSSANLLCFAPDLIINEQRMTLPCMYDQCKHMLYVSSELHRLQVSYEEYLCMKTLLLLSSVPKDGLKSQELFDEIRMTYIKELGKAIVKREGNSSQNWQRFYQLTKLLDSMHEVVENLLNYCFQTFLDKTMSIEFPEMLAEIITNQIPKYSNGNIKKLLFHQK
Chain of Cytochrome P450 1A2 (Homo sapiens) (P05177 whole entry, looked up): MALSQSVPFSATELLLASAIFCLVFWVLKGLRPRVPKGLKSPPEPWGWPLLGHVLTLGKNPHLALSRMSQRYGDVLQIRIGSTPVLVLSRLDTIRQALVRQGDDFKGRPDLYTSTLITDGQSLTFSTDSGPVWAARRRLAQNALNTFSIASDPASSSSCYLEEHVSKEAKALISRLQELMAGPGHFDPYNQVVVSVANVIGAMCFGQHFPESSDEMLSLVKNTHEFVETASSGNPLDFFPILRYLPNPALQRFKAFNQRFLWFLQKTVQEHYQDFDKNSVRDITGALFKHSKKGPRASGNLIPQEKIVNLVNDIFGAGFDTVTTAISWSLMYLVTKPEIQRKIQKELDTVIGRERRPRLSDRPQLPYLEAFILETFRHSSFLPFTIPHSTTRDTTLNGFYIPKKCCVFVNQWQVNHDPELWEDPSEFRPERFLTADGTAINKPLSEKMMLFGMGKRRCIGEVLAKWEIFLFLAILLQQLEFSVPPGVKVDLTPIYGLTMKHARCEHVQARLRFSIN
Chain of Dual specificity protein kinase CLK4 (Homo sapiens) (Q9HAZ1 whole entry, looked up): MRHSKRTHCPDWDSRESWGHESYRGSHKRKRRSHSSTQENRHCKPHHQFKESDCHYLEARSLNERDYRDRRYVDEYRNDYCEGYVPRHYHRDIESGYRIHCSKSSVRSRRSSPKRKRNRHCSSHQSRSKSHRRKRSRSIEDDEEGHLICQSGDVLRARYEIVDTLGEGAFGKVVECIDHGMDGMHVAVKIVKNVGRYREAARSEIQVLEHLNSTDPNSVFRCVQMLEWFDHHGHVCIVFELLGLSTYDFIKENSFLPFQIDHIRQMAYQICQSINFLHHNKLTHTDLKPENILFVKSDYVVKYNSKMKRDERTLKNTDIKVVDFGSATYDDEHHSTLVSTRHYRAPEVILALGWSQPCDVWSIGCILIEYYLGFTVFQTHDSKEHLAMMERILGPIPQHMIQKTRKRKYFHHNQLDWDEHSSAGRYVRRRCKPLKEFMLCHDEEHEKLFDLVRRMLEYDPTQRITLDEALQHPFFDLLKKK
Chain of Ubiquitin carboxyl-terminal hydrolase 1 (Homo sapiens) (O94782 whole entry, looked up): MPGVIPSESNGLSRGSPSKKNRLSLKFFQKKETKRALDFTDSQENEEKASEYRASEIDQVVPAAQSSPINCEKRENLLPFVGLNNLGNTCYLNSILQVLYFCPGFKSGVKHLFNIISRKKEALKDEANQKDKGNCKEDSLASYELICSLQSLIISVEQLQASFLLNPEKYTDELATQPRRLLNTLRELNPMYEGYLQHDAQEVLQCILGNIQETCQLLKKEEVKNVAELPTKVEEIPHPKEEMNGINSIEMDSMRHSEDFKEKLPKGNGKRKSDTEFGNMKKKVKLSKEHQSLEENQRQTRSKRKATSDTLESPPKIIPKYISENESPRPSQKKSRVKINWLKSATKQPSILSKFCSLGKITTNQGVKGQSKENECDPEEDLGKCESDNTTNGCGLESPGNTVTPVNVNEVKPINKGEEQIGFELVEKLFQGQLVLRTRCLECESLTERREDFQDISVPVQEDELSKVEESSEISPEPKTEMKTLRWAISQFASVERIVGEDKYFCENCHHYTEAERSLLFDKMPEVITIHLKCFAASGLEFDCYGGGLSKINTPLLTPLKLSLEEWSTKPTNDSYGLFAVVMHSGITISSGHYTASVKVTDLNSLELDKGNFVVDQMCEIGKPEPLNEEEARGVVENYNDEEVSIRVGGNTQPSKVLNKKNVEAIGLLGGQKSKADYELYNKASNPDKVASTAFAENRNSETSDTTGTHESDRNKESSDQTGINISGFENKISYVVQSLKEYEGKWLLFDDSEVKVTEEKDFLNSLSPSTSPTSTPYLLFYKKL
Chain of Cytochrome P450 2C9 (Homo sapiens) (P11712 whole entry, looked up): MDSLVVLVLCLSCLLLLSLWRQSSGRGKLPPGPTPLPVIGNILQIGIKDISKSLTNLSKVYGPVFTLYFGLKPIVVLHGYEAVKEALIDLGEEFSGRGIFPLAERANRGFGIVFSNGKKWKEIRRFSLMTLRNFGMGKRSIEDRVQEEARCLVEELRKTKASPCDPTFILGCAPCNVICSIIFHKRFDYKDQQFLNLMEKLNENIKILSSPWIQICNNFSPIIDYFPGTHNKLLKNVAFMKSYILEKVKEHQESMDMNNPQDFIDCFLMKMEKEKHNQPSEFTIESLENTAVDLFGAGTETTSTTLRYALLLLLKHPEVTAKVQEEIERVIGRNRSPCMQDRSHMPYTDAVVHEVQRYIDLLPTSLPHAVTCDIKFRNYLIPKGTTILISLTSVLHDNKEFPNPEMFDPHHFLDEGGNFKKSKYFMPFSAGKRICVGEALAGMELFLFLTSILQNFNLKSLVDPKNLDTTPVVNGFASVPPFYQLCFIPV

With `COc1ccc(CNc2ncnc3ccc(-c4ccccc4OC)cc23)c(OC)c1`, the Potency is > 11.4 µM (inactive) in assay [1]; 3.16 µM (active) in assay [3]; > 46 µM (inactive) in assay [6]; > 46 µM (inactive) in [7]; 0.398 µM (active) in assay [9]; 2 µM (active) in assay [10]. Moreover, the Potency in [15] was 22.4 µM (active). Moreover, the figures for the activity change, negative = inhibition in [2] and in assay [4] were -4.21% (inactive) and -17.9% (inactive), respectively. The activity, negative = inhibition in [5] was -2.99% (inactive). In [8], the compound was called inactive. The Potency result in assay [11], in assay [12], in assay [13] and in assay [14] was “inactive” in each case.
Regarding `COc1ccc(Oc2ncc3nc(-c4cc(F)cc(F)c4)c(=O)n(CCC#N)c3n2)cc1`, the Potency in assay [1] was > 11.4 µM (inactive); in [6], > 9.22 µM (inactive); in assay [7], > 46 µM (inactive); in assay [15], 31.6 µM (active). Also, the activity change, negative = inhibition in assay [2] was -6.65% (inactive); in assay [4], -14.9% (inactive). Besides, the activity, negative = inhibition in assay [5] is -11.4% (inactive). For the same compound, the Potency result in assay [16] and in assay [14] was “inactive” throughout. In addition, the max response in assay [17] was -0.74% (inactive).
Turning to `Cc1nc2cnc(N3CCNCC3)nc2n(CCc2ccccc2)c1=O`, the Potency was > 11.4 µM (inactive) in [1], > 9.22 µM (inactive) in assay [6], > 46 µM (inactive) in assay [7] and 31.6 µM (active) in assay [15]. For the same compound, the activity change, negative = inhibition in assay [2] was -1.97% (inactive); in assay [4], -13.2% (inactive). Also, in assay [5], the activity, negative = inhibition was -13.8% (inactive). Moreover, the result in assay [8] was inactive. Further, the Potency entry in assay [16], in assay [18], in assay [12], in [13] and in [14] was “inactive” each time.
Turning to `COc1ccc(NC(=O)N2CCC3(CC2)CCN(S(=O)(=O)c2ccccc2)CC3)cc1`, the Potency in [1] was > 11.4 µM (inactive); in assay [3], 31.6 µM (active); in assay [7], > 46 µM (inactive). Further, the figures for the activity change, negative = inhibition in assay [2], in [4] and in assay [19] were -24% (inactive), -21.7% (inactive) and 2.68% (inactive), respectively. The activity, negative = inhibition in assay [5] was -16.7% (inactive). Also, the result in assay [8] was inactive. The Potency result in assay [16], in [11], in assay [14] and in assay [15] was “inactive” in each case. Further, the max response in [19] (setting [20]) is 2.58%; in assay [19] (setting [21]), 8.36%; in assay [17] it was -18.8% (inactive).
In the case of `O=C(c1cc(C(F)(F)F)cc(C(F)(F)F)c1)N1CCC2(CC1)CCN(c1ccccn1)CC2`, the Potency was 10.2 µM (inactive) in assay [1] and > 46 µM (inactive) in assay [7]. Besides, the activity change, negative = inhibition in [2] is -6.99% (inactive); in [19], -8.11% (inactive). Moreover, the Potency result in assay [3], in assay [16] and in [14] was “inactive” in each case. The activity, negative = inhibition in [5] was -1.33% (inactive). Besides, the compound was classed as inactive in assay [8]. The max response in [19] (setting [20]) is 10.4%; in assay [19] (setting [21]), 1.85%; in assay [17], 25.1% (inactive).
